According to the supplement of paper PMC11732987, “Enantioselective OTUD7B fragment discovery through chemoproteomics screening and high-throughput optimisation” (Communications Chemistry, 2025):

What was measured:
Assay in all cases: log2 ratio of Biotin-Ahx-Ub-VS probe labelling (fragment/DMSO); higher = less target engagement (more negative = stronger competition), active = hit call of the paper (q ≤ 0.05, log2 ratio ≤ -1)
Details in all cases: compound concentration: 200 uM; treatment time: 3 h
USP19 = biological target: T1, USP19 (UniProt O94966)
T1 sequence (whole entry): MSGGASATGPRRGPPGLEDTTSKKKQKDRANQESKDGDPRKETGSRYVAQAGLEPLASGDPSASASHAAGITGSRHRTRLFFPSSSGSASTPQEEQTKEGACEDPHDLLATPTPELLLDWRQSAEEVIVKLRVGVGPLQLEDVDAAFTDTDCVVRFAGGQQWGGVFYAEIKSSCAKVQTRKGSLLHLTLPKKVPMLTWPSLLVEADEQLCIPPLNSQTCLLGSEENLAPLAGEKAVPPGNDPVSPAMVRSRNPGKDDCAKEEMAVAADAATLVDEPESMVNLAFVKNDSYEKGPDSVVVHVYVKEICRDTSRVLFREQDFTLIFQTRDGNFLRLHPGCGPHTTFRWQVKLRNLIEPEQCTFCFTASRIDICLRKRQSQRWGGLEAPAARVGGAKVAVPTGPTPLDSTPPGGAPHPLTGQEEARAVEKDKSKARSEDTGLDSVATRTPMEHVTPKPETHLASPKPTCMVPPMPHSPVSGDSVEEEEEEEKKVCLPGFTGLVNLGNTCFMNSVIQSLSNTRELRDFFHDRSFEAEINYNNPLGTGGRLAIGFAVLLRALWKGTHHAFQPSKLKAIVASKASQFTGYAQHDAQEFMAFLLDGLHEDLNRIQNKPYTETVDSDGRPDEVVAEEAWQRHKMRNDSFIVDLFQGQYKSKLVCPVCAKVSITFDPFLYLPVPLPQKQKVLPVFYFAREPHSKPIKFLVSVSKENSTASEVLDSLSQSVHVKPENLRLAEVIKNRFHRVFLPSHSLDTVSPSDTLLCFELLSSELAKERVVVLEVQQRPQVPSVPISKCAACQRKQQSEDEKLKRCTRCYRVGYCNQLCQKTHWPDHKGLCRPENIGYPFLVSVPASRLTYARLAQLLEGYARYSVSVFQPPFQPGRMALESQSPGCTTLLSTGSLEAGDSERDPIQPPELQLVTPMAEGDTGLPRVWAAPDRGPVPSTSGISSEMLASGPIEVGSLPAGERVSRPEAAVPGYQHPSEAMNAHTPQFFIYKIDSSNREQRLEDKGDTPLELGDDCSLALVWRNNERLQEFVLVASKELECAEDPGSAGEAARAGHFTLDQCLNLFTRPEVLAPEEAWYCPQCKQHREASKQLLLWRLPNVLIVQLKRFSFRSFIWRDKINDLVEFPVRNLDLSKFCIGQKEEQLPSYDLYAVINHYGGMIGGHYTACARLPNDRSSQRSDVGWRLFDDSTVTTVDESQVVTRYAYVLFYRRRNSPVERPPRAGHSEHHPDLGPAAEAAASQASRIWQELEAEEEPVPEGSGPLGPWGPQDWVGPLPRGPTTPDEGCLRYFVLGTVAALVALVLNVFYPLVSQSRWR
Method in brief: (§1)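 HEK293T lysate (495 µg per sample, in Tris/CHAPS/IGEPAL buffer with protease inhibitors) was treated in triplicate with fragment at 200 µM or with DMSO for 3 h. It was then treated with Biotin-Ahx-Ub-VS (0.5 µM final) for 1 h. Labelled DUBs were NeutrAvidin-enriched, digested with LysC and trypsin, and run by diaPASEF LC-MS/MS. Spectronaut label-free quantities were global-median-normalised. Values are average log2 ratios fragment/DMSO by unpaired t-test, using proteins with ≥2 unique peptides.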

USP24 = USP24 (UniProt Q9UPU5)
USP24, sequence (Q9UPU5 whole entry): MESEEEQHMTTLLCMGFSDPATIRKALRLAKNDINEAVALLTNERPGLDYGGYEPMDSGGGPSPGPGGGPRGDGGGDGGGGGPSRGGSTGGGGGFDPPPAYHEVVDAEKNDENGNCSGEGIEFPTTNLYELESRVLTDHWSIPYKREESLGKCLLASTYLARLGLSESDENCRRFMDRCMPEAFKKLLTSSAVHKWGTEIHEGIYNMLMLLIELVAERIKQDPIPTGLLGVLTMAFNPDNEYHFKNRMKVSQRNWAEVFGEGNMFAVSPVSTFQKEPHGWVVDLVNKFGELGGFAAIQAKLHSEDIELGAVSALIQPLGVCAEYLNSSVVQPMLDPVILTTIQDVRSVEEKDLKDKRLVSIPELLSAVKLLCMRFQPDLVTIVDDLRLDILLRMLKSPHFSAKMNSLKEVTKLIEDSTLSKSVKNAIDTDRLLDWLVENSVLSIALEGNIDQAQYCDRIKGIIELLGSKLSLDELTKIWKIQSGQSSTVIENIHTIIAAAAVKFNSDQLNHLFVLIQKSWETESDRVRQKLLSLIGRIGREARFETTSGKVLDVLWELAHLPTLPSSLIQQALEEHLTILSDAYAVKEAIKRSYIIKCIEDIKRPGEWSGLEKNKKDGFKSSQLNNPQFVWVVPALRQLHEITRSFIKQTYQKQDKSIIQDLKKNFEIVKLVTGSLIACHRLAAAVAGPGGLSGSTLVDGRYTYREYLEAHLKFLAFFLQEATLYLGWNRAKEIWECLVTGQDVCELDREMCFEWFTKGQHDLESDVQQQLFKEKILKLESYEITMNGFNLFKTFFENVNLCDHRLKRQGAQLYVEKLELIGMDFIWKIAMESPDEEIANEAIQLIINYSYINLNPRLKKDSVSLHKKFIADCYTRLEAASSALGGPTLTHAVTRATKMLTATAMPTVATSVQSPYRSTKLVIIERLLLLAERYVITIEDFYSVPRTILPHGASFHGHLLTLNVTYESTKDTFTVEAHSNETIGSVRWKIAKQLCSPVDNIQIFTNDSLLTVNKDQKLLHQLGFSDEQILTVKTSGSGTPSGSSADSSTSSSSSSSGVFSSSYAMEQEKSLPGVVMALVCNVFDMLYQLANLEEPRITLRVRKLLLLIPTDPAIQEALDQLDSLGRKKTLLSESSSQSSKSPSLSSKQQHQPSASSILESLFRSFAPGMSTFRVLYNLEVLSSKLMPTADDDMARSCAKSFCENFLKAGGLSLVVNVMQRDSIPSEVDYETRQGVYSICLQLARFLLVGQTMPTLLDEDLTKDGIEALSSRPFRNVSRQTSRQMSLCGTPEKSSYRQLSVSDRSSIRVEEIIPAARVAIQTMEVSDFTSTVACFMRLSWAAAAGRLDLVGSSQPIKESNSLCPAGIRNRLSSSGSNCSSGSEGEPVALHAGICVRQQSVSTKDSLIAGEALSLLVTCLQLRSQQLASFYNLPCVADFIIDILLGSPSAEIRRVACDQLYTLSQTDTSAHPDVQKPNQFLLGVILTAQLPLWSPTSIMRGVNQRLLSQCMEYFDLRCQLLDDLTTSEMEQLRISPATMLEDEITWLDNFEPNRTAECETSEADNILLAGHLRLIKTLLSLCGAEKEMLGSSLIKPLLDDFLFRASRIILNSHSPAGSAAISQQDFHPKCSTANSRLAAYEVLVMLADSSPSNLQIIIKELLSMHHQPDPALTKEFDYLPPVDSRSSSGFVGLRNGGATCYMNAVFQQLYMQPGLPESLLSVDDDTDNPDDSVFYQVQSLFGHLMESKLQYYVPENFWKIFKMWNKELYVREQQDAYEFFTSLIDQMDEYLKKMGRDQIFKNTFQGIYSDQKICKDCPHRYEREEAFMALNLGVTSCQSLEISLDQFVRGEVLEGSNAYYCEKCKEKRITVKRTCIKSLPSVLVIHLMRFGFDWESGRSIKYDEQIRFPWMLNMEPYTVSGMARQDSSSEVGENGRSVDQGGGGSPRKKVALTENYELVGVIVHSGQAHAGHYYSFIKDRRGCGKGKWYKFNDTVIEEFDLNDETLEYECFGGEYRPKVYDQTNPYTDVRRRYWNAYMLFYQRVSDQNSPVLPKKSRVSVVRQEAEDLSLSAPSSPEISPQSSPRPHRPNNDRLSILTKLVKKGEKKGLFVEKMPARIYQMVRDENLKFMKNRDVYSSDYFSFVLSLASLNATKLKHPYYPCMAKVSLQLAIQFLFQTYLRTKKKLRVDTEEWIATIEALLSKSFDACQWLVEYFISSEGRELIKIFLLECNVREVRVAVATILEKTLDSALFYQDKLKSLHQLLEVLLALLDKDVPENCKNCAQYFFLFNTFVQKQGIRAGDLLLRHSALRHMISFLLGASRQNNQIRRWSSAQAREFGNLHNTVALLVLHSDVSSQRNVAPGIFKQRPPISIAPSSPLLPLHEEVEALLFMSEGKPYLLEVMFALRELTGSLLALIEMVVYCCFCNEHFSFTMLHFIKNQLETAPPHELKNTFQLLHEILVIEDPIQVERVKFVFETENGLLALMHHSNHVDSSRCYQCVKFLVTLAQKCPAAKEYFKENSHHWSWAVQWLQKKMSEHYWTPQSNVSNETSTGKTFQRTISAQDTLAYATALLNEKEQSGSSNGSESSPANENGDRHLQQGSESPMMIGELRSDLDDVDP
Method in brief: as §1

USP25 = biological target: T2, USP25 (UniProt Q9UHP3)
T2 sequence (whole entry): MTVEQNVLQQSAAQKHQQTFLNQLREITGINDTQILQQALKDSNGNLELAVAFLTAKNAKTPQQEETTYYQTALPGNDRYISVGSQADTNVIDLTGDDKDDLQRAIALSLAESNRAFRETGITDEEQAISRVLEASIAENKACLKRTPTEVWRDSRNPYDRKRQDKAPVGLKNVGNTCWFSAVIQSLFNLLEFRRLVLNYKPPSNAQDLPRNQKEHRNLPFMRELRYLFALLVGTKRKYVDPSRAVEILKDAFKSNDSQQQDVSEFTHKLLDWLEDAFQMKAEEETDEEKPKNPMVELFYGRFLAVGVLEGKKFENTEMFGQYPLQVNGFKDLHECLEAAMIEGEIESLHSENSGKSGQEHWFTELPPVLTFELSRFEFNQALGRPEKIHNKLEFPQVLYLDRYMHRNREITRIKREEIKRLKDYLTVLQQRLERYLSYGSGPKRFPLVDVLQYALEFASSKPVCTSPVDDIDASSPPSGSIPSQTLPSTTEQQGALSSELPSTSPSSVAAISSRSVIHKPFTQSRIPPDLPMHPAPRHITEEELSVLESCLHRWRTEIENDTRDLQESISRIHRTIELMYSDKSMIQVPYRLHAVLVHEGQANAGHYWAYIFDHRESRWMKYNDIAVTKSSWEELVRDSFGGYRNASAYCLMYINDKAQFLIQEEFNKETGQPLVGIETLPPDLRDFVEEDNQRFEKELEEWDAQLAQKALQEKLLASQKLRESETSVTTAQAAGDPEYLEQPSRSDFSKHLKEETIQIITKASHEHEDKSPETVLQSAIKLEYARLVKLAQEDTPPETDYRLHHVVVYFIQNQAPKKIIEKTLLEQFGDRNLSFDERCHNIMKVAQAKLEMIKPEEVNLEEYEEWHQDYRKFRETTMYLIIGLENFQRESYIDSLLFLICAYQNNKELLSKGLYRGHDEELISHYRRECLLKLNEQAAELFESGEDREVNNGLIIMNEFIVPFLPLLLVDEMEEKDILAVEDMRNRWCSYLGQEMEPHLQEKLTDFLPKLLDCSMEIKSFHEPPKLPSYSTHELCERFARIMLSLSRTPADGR
Method in brief: as §1

USP28 = biological target: T3, USP28 (UniProt Q96RU2)
T3 sequence (whole entry): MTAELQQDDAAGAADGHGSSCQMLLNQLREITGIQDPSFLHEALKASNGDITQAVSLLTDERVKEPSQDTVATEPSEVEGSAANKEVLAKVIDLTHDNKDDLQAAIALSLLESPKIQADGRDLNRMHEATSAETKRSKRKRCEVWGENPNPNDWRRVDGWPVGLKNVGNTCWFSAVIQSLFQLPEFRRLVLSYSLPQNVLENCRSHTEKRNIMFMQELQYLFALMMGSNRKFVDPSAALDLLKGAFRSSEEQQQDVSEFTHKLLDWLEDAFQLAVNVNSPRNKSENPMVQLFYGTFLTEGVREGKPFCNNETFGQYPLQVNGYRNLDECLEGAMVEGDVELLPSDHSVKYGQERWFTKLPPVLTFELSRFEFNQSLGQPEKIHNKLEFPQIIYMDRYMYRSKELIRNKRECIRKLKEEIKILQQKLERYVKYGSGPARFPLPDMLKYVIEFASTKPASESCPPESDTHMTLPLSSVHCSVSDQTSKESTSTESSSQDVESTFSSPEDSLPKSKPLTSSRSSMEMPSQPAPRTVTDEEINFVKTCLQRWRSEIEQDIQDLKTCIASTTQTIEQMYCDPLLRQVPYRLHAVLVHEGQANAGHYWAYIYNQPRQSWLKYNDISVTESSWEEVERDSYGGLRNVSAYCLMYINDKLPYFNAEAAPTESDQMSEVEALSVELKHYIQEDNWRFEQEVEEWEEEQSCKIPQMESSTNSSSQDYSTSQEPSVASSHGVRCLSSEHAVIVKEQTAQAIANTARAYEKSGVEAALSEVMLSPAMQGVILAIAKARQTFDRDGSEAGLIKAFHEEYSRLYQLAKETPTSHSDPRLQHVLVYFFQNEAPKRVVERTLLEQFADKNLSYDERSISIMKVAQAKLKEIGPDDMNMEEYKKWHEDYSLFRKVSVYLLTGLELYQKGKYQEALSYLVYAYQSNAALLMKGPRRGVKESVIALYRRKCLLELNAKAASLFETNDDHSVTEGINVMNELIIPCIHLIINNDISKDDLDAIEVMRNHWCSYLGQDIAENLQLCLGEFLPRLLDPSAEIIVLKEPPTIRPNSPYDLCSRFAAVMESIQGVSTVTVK
Method in brief: as §1

Measured: log2 ratio of Biotin-Ahx-Ub-VS probe labelling

O=C(CCl)N(C1CCCC1)C1CCS(=O)(=O)C1 (centres undefined)
inactive: USP19 -0.0865 | USP24 -0.274 | USP25 0.0715 | USP28 -0.36
